Source: PubChem (National Center for Advancing Translational Sciences (NCATS))
In the library only some 11% were active in any assay of this set; here they are far more common.
NIH3T3 tox – kills NIH 3T3 cells | NIH 3T3 viability, CellTiter-Glo ATP luminescence, 48-72 h | Potency, µM (doses to about 96.7 µM), usual class: inhibitors | 94,000 compounds, 4.3% hits; note: nearly all actives have a fitted effect of over 55% in size
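Cytotoxicity was measured by CellTiter-Glo ATP luminescence after 48 or 72 h compound exposure at 37 °C. Mouse NIH 3T3 fibroblasts were seeded at 400 cells/well and dosed by 23 nL pin transfer.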
HEK293 tox – HEK 293 cell cytotoxicity; HEK 293 viability, ATP luminescence (CellTiter-Glo), 48-72 h; Potency, µM (series often up to 115 µM), hits mostly inhibitors; 94,000 compounds, 6.6% hits; note: nearly all actives have a fitted effect of over 60% in size
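Luminescence from cellular ATP, measured with CellTiter-Glo, indicates HEK 293 viability. Cells plated at 250 cells/well are treated with compound for 48 or 72 hr at 37 degree Celsius before reagent addition.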
NPR1 antag – antagonists of human natriuretic peptide receptor Npr1; HEK293 hNpr1 GloSensor cGMP, ANP-stimulated luminescence; 76,000 compounds, 1.6% hits; P16066; Potency, µM (titrated, usually from 46.3 µM), actives largely listed as inhibitors; calls by dose curve; note: nearly all actives have a fitted effect of over 60% in size
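HEK293 cells stably expressing human Npr1 and cGMP GloSensor pGS-40F, loaded 2 h with 2% GloSensor reagent, given compound 30 min at room temperature. Luminescence read before and 20 min after 0.1 nM hNppA.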
FLuc inh – blocks purified firefly luciferase enzyme activity; purified P. pyralis luciferase, luminescence, biochemical; Potency, µM (highest dose often 115 µM), actives largely listed as inhibitors; 76,000 compounds, 2.5% hits; AID 1347043; note: nearly all actives have a fitted effect of over 65% in size
Target sequence (P08659 whole entry, looked up): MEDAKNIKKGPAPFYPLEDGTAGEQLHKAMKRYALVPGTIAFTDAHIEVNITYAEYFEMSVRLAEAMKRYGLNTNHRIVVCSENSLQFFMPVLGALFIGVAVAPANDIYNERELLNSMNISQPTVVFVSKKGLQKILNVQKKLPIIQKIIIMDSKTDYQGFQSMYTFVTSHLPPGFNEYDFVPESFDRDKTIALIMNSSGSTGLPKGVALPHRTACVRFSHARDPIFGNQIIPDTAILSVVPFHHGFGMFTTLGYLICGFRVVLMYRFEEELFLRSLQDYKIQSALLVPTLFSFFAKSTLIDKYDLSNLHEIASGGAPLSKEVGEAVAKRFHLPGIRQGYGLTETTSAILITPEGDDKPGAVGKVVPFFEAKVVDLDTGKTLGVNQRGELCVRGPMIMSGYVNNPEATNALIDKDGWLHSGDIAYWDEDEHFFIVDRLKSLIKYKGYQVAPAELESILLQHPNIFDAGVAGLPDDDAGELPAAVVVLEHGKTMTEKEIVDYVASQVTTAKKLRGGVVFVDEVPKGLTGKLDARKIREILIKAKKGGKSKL
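Inhibitors were tested against purified firefly luciferase in a biochemical, low-substrate format (both substrates at 10uM) and luminescence measured with a CCD imager.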
A number is an active result; ! = a repeat was not active. Unless noted, calls come from the whole dose curve; as a rule, active = well fitted curve in the direction sought with a large enough effect; inconclusive = small, poorly fitted or top-dose-only effect, or another doubt; inactive = no such curve, though single readings can be large; an effect the other way counts as inactive or inconclusive.

For O=C(NCc1ccc(N2CCOCC2)cc1)c1cccc2c1CCN2C(=O)c1ccccc1 the results were NIH3T3 tox inactive, HEK293 tox inactive, NPR1 antag inactive and FLuc inh 40µM.
COc1ccccc1-c1cccc(CN2CCC(NC(=O)c3ccc(C)cc3)CC2)c1 was read as NIH3T3 tox inconclusive and HEK293 tox 50.1µM.
`Cc1cn2nc(C(=O)Nc3ccc(N(C)C)cc3)cc2c(N(C)Cc2ccccc2)n1` gave NIH3T3 tox inconclusive, HEK293 tox inconclusive, NPR1 antag inactive and FLuc inh 2.5µM.
COc1cc(F)ccc1-c1nc(-c2c(C)noc2C)cc2[nH]c(C)cc12 was read as NIH3T3 tox 35µM, HEK293 tox inconclusive, NPR1 antag inactive and FLuc inh inactive.
CN(C)c1ccc(CN2CCOC[C@H]2c2ncc(-c3ccc(F)cc3F)[nH]2)cc1 was read as NIH3T3 tox inconclusive, HEK293 tox inconclusive, NPR1 antag inactive and FLuc inh inactive.
CN(C)Cc1cn2c(=O)n(C)cc(-c3cccc(OC(F)(F)F)c3)c2n1 was read as NIH3T3 tox inconclusive, HEK293 tox inconclusive, NPR1 antag inactive and FLuc inh inactive.
Screening CC(C)Nc1nccc(C2(c3ccccc3Cl)CCNCC2)n1 returned NIH3T3 tox inactive, HEK293 tox inconclusive, NPR1 antag inactive and FLuc inh inactive.
For Clc1ccc(-c2cnc([C@@H]3COCCN3CC3CC3)[nH]2)s1 the results were NIH3T3 tox inconclusive, HEK293 tox 89µM, NPR1 antag inactive and FLuc inh inactive.
Cc1[nH]nc2c1C(c1ccccc1)C(C#N)=C(N)O2 (stereo unspecified) was read as NIH3T3 tox inactive, HEK293 tox inactive, NPR1 antag inactive and FLuc inh inactive.
CN1CCN(C(=O)c2ccc(-c3ccc(N4CCCCC4)nc3)cc2)CC1 was read as NIH3T3 tox inconclusive, HEK293 tox inconclusive, NPR1 antag inactive and FLuc inh 22µM.
For CCn1ccc2oc(C)c(C(=O)N3CCN(c4cccc(C)c4C)CC3)c2c1=O the results were NIH3T3 tox inconclusive, HEK293 tox 50µM, NPR1 antag inactive and FLuc inh inactive.
For O=c1c2c(n(Cc3cccnc3)n1-c1ccccc1)CN(CC1CCOC1)CC2 (stereo unspecified) the results were NIH3T3 tox inconclusive, HEK293 tox inactive, NPR1 antag inactive and FLuc inh inactive.
Screening O=C(NCc1nc(-c2cccc(F)c2)c(-c2ccccn2)[nH]1)N1CCCC1 returned NIH3T3 tox inconclusive, HEK293 tox 50µM, NPR1 antag inactive and FLuc inh inactive.
Screening CC(=O)c1cccc(NC(=O)Cn2c(-c3ccc(F)cc3)nc(C)cc2=O)c1 returned NIH3T3 tox inactive, HEK293 tox 44.7µM, NPR1 antag inactive and FLuc inh inactive.
For CN1CCN(C(=O)c2csc(N3CCN(c4ccc(Cl)cc4)CC3)n2)CC1 the results were NIH3T3 tox inconclusive, HEK293 tox inconclusive, NPR1 antag inactive and FLuc inh inconclusive.
Cc1nc(CN2CC3(CCN(C)C3)c3cc(C(=O)NCCc4ccccc4)ccc32)cs1 (stereo unspecified) was read as NIH3T3 tox inconclusive, HEK293 tox 79µM, NPR1 antag inactive and FLuc inh inactive.
Screening CN1C[C@H](C(=O)NCc2ccncc2)C[C@H]1c1cccc(C(F)(F)F)c1 returned NIH3T3 tox inactive, HEK293 tox inconclusive, NPR1 antag inactive and FLuc inh inactive.
Screening CN(C)CC(=O)N1Cc2ccccc2CC2(CCCN2C)C1 (stereo unspecified) returned NIH3T3 tox inactive and HEK293 tox inactive.
Screening COc1ccccc1-c1cccc(C(=O)N2CCC[C@H]2C(=O)NCc2ccccc2F)c1 returned NIH3T3 tox inactive and HEK293 tox inconclusive.
For CC(=O)Nc1ccc(C(=O)NC2CCN(c3cc(-c4ccc(Cl)cc4)[nH]n3)CC2)cc1 the results were NIH3T3 tox 22µM, HEK293 tox 32µM, NPR1 antag inactive and FLuc inh inactive.
Cc1noc(C)c1[S+](=O)([O-])NC1CCN(Cc2cccc(-c3cccs3)c2)CC1 was read as NIH3T3 tox 40µM! and HEK293 tox 22µM!.
For CCN1c2cc(C(=O)Nc3ccc(Oc4ccccc4)cc3)ccc2C(=O)N2CCCCC21 (stereo unspecified) the results were NIH3T3 tox 31.6µM, HEK293 tox inconclusive, NPR1 antag inactive and FLuc inh inactive.
Screening Cc1noc(C)c1CC(=O)NC1CCCc2c1[nH]c1ccc(F)cc21 (stereo unspecified) returned NIH3T3 tox inconclusive, HEK293 tox inconclusive, NPR1 antag inactive and FLuc inh inactive.
For Cc1noc(C)c1[S+](=O)([O-])N1CCC(C(=O)N2CCC(c3nc4ncccc4[nH]3)CC2)C1 (stereo unspecified) the results were NIH3T3 tox inactive and HEK293 tox inactive.
For CN(C)c1ccc(C(=O)NC2CCN(c3cc(-c4ccc(Cl)cc4)[nH]n3)CC2)cc1 the results were NIH3T3 tox inactive, HEK293 tox inconclusive, NPR1 antag inactive and FLuc inh inactive.
Screening CCCC(=O)N1Cc2ccccc2CC2(CCCN(C)C2)C1 (stereo unspecified) returned NIH3T3 tox inconclusive and HEK293 tox 89.1µM.
For COc1ccc(-c2ccc3c(n2)c(=O)ncn3CC2CC2)cc1OC the results were NIH3T3 tox inconclusive, HEK293 tox inactive, NPR1 antag inactive and FLuc inh inactive.
For COc1ccc(-c2ccc(C(=O)Nc3ccc(Cl)cc3)cc2)nn1 the results were NIH3T3 tox inactive and HEK293 tox inactive.
`C[C@@]12CO[C@@H](COc3ccccc3)O[C@@H]1CC[C@]1(C)C2CC[C@@H](O)[C@H]1CC(=O)NCc1cc(F)cc(F)c1` (stereo partly specified) gave NIH3T3 tox inconclusive, HEK293 tox 28.2µM, NPR1 antag inconclusive and FLuc inh inactive.
`COc1ccc(-n2c(=O)c3c(n2Cc2ccccc2)CN(C(C)=O)CC3)cc1` gave NIH3T3 tox inconclusive, HEK293 tox inactive, NPR1 antag inactive and FLuc inh inactive.
Screening COc1ccc(-c2cccc(C(=O)NCC(F)F)c2)nn1 returned NIH3T3 tox inactive and HEK293 tox inactive.
`CCn1ncc(N2CCCC(CC(=O)Nc3cc(OC)cc(OC)c3)C2)cc1=O` (stereo unspecified) gave NIH3T3 tox 39.8µM, HEK293 tox inactive, NPR1 antag inactive and FLuc inh inactive.
`FC(F)(F)c1ccc2nc([C@H]3CCN(CC4CC4)C3)[nH]c2c1` gave NIH3T3 tox inconclusive, HEK293 tox inconclusive, NPR1 antag inactive and FLuc inh 28µM.
Screening Cc1ccccc1NC(=O)c1ccc2c(c1)OCCN(C1CCC1)C2 returned NIH3T3 tox inconclusive, HEK293 tox inconclusive, NPR1 antag inactive and FLuc inh inconclusive.
CN1CCN(C(=O)c2ccc3nnc(-c4cc(C(F)(F)F)cc(C(F)(F)F)c4)n3c2)CC1 was read as NIH3T3 tox inactive and HEK293 tox inactive.
For O=C(c1nc2ncccn2n1)N1CCCn2cc(-c3ccccc3)nc21 the results were NIH3T3 tox inactive, HEK293 tox inconclusive, NPR1 antag inactive and FLuc inh inactive.
Screening COc1cccc(NC(=O)[C@@H]2C[C@H](c3ccc(F)cc3)N(Cc3csc(C)n3)C2)c1 returned NIH3T3 tox inconclusive, HEK293 tox 63µM, NPR1 antag inactive and FLuc inh inactive.
Screening O=C1CCN(Cc2cccnc2)CCCC(c2nc(-c3cccnc3)no2)CCN1 (stereo unspecified) returned NIH3T3 tox inactive, HEK293 tox inconclusive, NPR1 antag inactive and FLuc inh inactive.
